Laboratory results reported in the supplement of paper PMC6555819.

What was measured:
Experiment in all cases: PBM binding z-score (relative to random genomic background probes); higher = stronger binding; sequences stand for … in GC…GCGATTGACAGCGTAGAATGAAGG
[1] = system: FXR:RXRa (NR concentration 270 nM, RXRa partner concentration 90 nM)
Method in brief: (§1)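 Each nuclear receptor dimer, without ligand, was incubated for 1 h on custom Agilent 4×180K protein-binding microarrays. Binding was detected with antibodies against each partner (one per run), and scanned fluorescence was regression-normalized. The binding z-scores are referenced to random human genomic background probes.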

[2] = system: LXRa:RXRa (NR concentration 270 nM, RXRa partner concentration 90 nM)
Method in brief: as §1

[3] = system: LXRa homodimer (NR concentration 270 nM)
Method in brief: as §1

[4] = system: LXRb:RXRa (NR concentration 270 nM, RXRa partner concentration 90 nM)
Method in brief: as §1

[5] = system: LXRb homodimer (NR concentration 270 nM)
Method in brief: as §1

[6] = system: PPARa:RXRa (NR concentration 270 nM, RXRa partner concentration 90 nM)
Method in brief: as §1

[7] = system: PPARg:RXRa (NR concentration 180 nM, RXRa partner concentration 90 nM)
Method in brief: as §1

[8] = system: PPARg:RXRa 270nM:90nM, anti-RXR (NR concentration 270 nM, RXRa partner concentration 90 nM)
Method in brief: as §1

[9] = system: PPARg:RXRa 30nM:10nM, anti-RXR (NR concentration 30 nM, RXRa partner concentration 10 nM)
Method in brief: as §1

[10] = system: PPARg:RXRa 90nM:30nM, anti-RXR (NR concentration 90 nM, RXRa partner concentration 30 nM)
Method in brief: as §1

CGGCCAAGGTCAAGGTCAGTGAAAGAGACTCGAA
PBM binding z-score [1]: 7.61
PBM binding z-score [2]: 5.58
PBM binding z-score [3]: 0.407
PBM binding z-score [4]: 4.63
PBM binding z-score [5]: 0.323
PBM binding z-score [6]: 6.12
PBM binding z-score [7]: 6.44
PBM binding z-score [8]: 6.23
PBM binding z-score [9]: 2.33
PBM binding z-score [10]: 4.85

TCTATTAGATGATTAGGGCAACCGAAACAGCGGA
PBM binding z-score [1]: 0.507
PBM binding z-score [2]: 0.432
PBM binding z-score [3]: 0.054
PBM binding z-score [4]: 0.49
PBM binding z-score [5]: 0.329
PBM binding z-score [6]: 0.871
PBM binding z-score [7]: 0.674
PBM binding z-score [8]: 1.88
PBM binding z-score [9]: 3.31
PBM binding z-score [10]: 2.68

GCATATAGGTAATACAAGGTGACAGTCCGATTGT
PBM binding z-score [1]: 0.924
PBM binding z-score [2]: 1.5
PBM binding z-score [3]: 0.00702
PBM binding z-score [4]: 0.333
PBM binding z-score [5]: -0.21
PBM binding z-score [6]: 1.16
PBM binding z-score [7]: 1.5
PBM binding z-score [8]: 1.19
PBM binding z-score [9]: 0.699
PBM binding z-score [10]: 0.902

CGTCAAAGTGCAAGGTAACGTAACAGAAAGCAGC
PBM binding z-score [1]: 0.00612
PBM binding z-score [2]: 0.219
PBM binding z-score [3]: -0.312
PBM binding z-score [4]: 0.159
PBM binding z-score [5]: -0.589
PBM binding z-score [6]: 0.731
PBM binding z-score [7]: 0.773
PBM binding z-score [8]: 0.593
PBM binding z-score [9]: -0.0711
PBM binding z-score [10]: 0.326

ACTAGTTGGACAGCTGAGGTCACACACAATTCGG
PBM binding z-score [1]: 3.1
PBM binding z-score [2]: 2.78
PBM binding z-score [3]: 1.59
PBM binding z-score [4]: 3.3
PBM binding z-score [5]: 0.683
PBM binding z-score [6]: 3.53
PBM binding z-score [7]: 1.65
PBM binding z-score [8]: 1.76
PBM binding z-score [9]: 0.342
PBM binding z-score [10]: 1.41

TCTCTGAGGACACGAAAGGTCAGAGCTCGACATC
PBM binding z-score [1]: 3.12
PBM binding z-score [2]: 3.53
PBM binding z-score [3]: 3.1
PBM binding z-score [4]: 2.98
PBM binding z-score [5]: 0.245
PBM binding z-score [6]: 3.53
PBM binding z-score [7]: 1.56
PBM binding z-score [8]: 2.9
PBM binding z-score [9]: 2.68
PBM binding z-score [10]: 2.75

ACTATTAGTTGAGACGAGGGCGACCGATAGGTTG
PBM binding z-score [1]: 0.0775
PBM binding z-score [2]: -0.2
PBM binding z-score [3]: 0.0498
PBM binding z-score [4]: -0.401
PBM binding z-score [5]: 8.35e-05
PBM binding z-score [6]: -0.485
PBM binding z-score [7]: 0.629
PBM binding z-score [8]: -0.198
PBM binding z-score [9]: 0.0514
PBM binding z-score [10]: -0.0518

GATACAGGGTCAGCTAGAGTCCAGAGTATGGAAA
PBM binding z-score [1]: 4.63
PBM binding z-score [2]: 2.73
PBM binding z-score [3]: -0.197
PBM binding z-score [4]: 2.46
PBM binding z-score [5]: -0.266
PBM binding z-score [6]: 4.62
PBM binding z-score [7]: 3.75
PBM binding z-score [8]: 3.12
PBM binding z-score [9]: 0.896
PBM binding z-score [10]: 1.87

ATCTCTAGGTCAGACTCAGTTCAGTGAAGAACGC
PBM binding z-score [1]: 2.16
PBM binding z-score [2]: 3.65
PBM binding z-score [3]: 3.15
PBM binding z-score [4]: 2.13
PBM binding z-score [5]: 2
PBM binding z-score [6]: 2.7
PBM binding z-score [7]: 3.02
PBM binding z-score [8]: 2.96
PBM binding z-score [9]: 0.87
PBM binding z-score [10]: 2.1

TCTATTAGTTGAAGGGAAACCGACGAGTCCGTTT
PBM binding z-score [1]: 0.681
PBM binding z-score [2]: 0.912
PBM binding z-score [3]: 0.189
PBM binding z-score [4]: 0.65
PBM binding z-score [5]: 0.644
PBM binding z-score [6]: 0.587
PBM binding z-score [7]: -0.183
PBM binding z-score [8]: 2.13
PBM binding z-score [9]: 4.34
PBM binding z-score [10]: 3.16

CCTTACGGGTCACGAGGTTATAGTACGACGAGCG
PBM binding z-score [1]: 6.36
PBM binding z-score [2]: 4.81
PBM binding z-score [3]: 0.561
PBM binding z-score [4]: 4.06
PBM binding z-score [5]: 0.224
PBM binding z-score [6]: 6.09
PBM binding z-score [7]: 7.25
PBM binding z-score [8]: 6.66
PBM binding z-score [9]: 3.38
PBM binding z-score [10]: 5.43

CCAGACACGTGAAAGGTAACTCAGTCTGGTACGC
PBM binding z-score [1]: -0.513
PBM binding z-score [2]: -0.178
PBM binding z-score [3]: -0.428
PBM binding z-score [4]: 0.0481
PBM binding z-score [5]: -0.283
PBM binding z-score [6]: 0.287
PBM binding z-score [7]: 0.636
PBM binding z-score [8]: 0.0199
PBM binding z-score [9]: -0.466
PBM binding z-score [10]: -0.253

CAAACTAGGTCAAGAGATCAAAGTCCGCTTCCCG
PBM binding z-score [1]: 3.4
PBM binding z-score [2]: 2.88
PBM binding z-score [3]: 0.62
PBM binding z-score [4]: 1.95
PBM binding z-score [5]: 0.064
PBM binding z-score [6]: 5.17
PBM binding z-score [7]: 8.04
PBM binding z-score [8]: 6.89
PBM binding z-score [9]: 4.87
PBM binding z-score [10]: 6.68

ATCTCTAGGGAAAAGTTCAGTGAATCCCGAGGAT
PBM binding z-score [1]: -0.0297
PBM binding z-score [2]: 0.401
PBM binding z-score [3]: 0.405
PBM binding z-score [4]: 0.302
PBM binding z-score [5]: 0.328
PBM binding z-score [6]: 2.67
PBM binding z-score [7]: 4.59
PBM binding z-score [8]: 5.66
PBM binding z-score [9]: 3.84
PBM binding z-score [10]: 5.64

TCAGCTAGGTCAGTTGGTCAGCTAACGAGCTGCC
PBM binding z-score [1]: 0.695
PBM binding z-score [2]: 0.358
PBM binding z-score [3]: -0.597
PBM binding z-score [4]: 0.201
PBM binding z-score [5]: -0.435
PBM binding z-score [6]: 1.22
PBM binding z-score [7]: 0.615
PBM binding z-score [8]: 1.71
PBM binding z-score [9]: 1.93
PBM binding z-score [10]: 1.94

AGAATGAGTTTAAGATCAGGGAAACAGAATACAT
PBM binding z-score [1]: -0.0291
PBM binding z-score [2]: -0.0527
PBM binding z-score [3]: -0.102
PBM binding z-score [4]: -0.0907
PBM binding z-score [5]: -0.243
PBM binding z-score [6]: -0.0432
PBM binding z-score [7]: 0.814
PBM binding z-score [8]: -0.0778
PBM binding z-score [9]: 0.203
PBM binding z-score [10]: 0.0165

CAAACTAGGTCAAGAGGTCAAATTCCGCTTCCCG
PBM binding z-score [1]: 7.41
PBM binding z-score [2]: 6.59
PBM binding z-score [3]: 7.45
PBM binding z-score [4]: 6.01
PBM binding z-score [5]: 2.95
PBM binding z-score [6]: 6.83
PBM binding z-score [7]: 9.67
PBM binding z-score [8]: 8.42
PBM binding z-score [9]: 7.02
PBM binding z-score [10]: 8.9

TCTTGTAGATCAGCACGTTAAGAAAGCTGGCCAA
PBM binding z-score [1]: 0.121
PBM binding z-score [2]: 0.0301
PBM binding z-score [3]: -0.232
PBM binding z-score [4]: -0.0159
PBM binding z-score [5]: -0.411
PBM binding z-score [6]: 0.18
PBM binding z-score [7]: -0.291
PBM binding z-score [8]: 0.766
PBM binding z-score [9]: 2.47
PBM binding z-score [10]: 1.43

ATCTCTAGGTAAAGATAGTTCAGAGAATGCAAAT
PBM binding z-score [1]: 0.206
PBM binding z-score [2]: 3.56
PBM binding z-score [3]: 0.259
PBM binding z-score [4]: 0.69
PBM binding z-score [5]: 0.411
PBM binding z-score [6]: 0.663
PBM binding z-score [7]: 0.843
PBM binding z-score [8]: 0.494
PBM binding z-score [9]: 0.309
PBM binding z-score [10]: 0.609

TCTTGTAGATCAAGCAGGTTAGGAAAGCCTGAGT
PBM binding z-score [1]: -0.176
PBM binding z-score [2]: 0.11
PBM binding z-score [3]: -0.571
PBM binding z-score [4]: -0.145
PBM binding z-score [5]: -0.701
PBM binding z-score [6]: 0.251
PBM binding z-score [7]: -0.615
PBM binding z-score [8]: 1
PBM binding z-score [9]: 2.29
PBM binding z-score [10]: 1.62

CCTACAGGGTCAGCTAGGCCAGAGTAGGGACGGC
PBM binding z-score [1]: 4.39
PBM binding z-score [2]: 2.61
PBM binding z-score [3]: -0.714
PBM binding z-score [4]: 1.7
PBM binding z-score [5]: -0.84
PBM binding z-score [6]: 4.2
PBM binding z-score [7]: 2.56
PBM binding z-score [8]: 2.7
PBM binding z-score [9]: 0.464
PBM binding z-score [10]: 1.31

CCTTAAGGGTCACTCCAGGTTATAGCATCGGAGT
PBM binding z-score [1]: 6.75
PBM binding z-score [2]: 7.97
PBM binding z-score [3]: 3.36
PBM binding z-score [4]: 5.9
PBM binding z-score [5]: 0.565
PBM binding z-score [6]: 5.33
PBM binding z-score [7]: 4.86
PBM binding z-score [8]: 5.1
PBM binding z-score [9]: 2.01
PBM binding z-score [10]: 4.34

TAGCCTAGGTCAGATCGGGCCAGGATACGCTATA
PBM binding z-score [1]: 1.61
PBM binding z-score [2]: 1.02
PBM binding z-score [3]: -0.706
PBM binding z-score [4]: 0.308
PBM binding z-score [5]: -0.62
PBM binding z-score [6]: 1.68
PBM binding z-score [7]: 0.718
PBM binding z-score [8]: 0.623
PBM binding z-score [9]: -0.241
PBM binding z-score [10]: -0.042

AGAACGAGGGCTATGAGTTGATAGCACGGGTGGC
PBM binding z-score [1]: -0.355
PBM binding z-score [2]: -0.47
PBM binding z-score [3]: -0.658
PBM binding z-score [4]: -0.828
PBM binding z-score [5]: -0.486
PBM binding z-score [6]: -0.335
PBM binding z-score [7]: 0.792
PBM binding z-score [8]: 0.00243
PBM binding z-score [9]: -0.297
PBM binding z-score [10]: 0.151
